Source: PubChem BioAssay AID1159580 (chemical genetic matrix, 2015)
Among all 5,500 compounds or so, about 2,000 (36%) were called active. Not shown: some 18% with an inconclusive outcome. Cut-off read from the data, not from the text of the source: active = normalized growth mostly below about 0.91 (no sharp cut-off); inconclusive = no clear call, values can overlap the other calls; inactive = mostly above about 0.92. The list shows a part of the results.

Assay: chemical genetic growth profiling, strain panel (AID 1159580);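 note: tested at 20 µM; growth read once vehicle control cultures reached saturation at 30 °C; 1 = growth at the plate median or of vehicle wells; lower values mean less growth of the strain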
Conditions: S. cerevisiae deletion strains, growth OD

Measured: normalized growth

O=C1OC2(c3ccc(O)cc3Oc3cc(O)ccc32)c2ccccc21
inactive: locus YAL021C, strain ccr4, hits give low values 1.02 | locus YAL026C, strain drs2, hits give low values 0.997 | locus YAL030W, strain snc1, hits give low values 1.01 | locus YBL061C, strain skt5, hits give low values 1.01 | locus YBR009C, strain hhf1, hits give low values 0.995 | locus YBR023C, strain chs3, hits give low values 1.02 | locus YBR171W, strain sec66, hits give low values 1.04 | locus YBR231C, strain swc5, hits give low values 1 | locus YBR279W, strain paf1, hits give low values 1.01 | locus YCL011C, strain gbp2, hits give low values 1.02 | locus YCL016C, strain dcc1, hits give low values 1 | locus YCL069W, strain vba3, hits give low values 1.02 | locus YCR088W, strain abp1, hits give low values 1.03 | locus YDL005C, strain med2, hits give low values 1.02 | locus YDL040C, strain nat1, hits give low values 1.01 | locus YDR001C, strain nth1, hits give low values 1.03 | locus YDR069C, strain doa4, hits give low values 1.01 | locus YDR137W, strain rgp1, hits give low values 0.994 | locus YDR159W, strain sac3, hits give low values 0.986 | locus YDR195W, strain ref2 1.03 | locus YDR297W, strain sur2, hits give low values 1.02 | locus YDR334W, strain swr1, hits give low values 0.989 | locus YDR335W, strain msn5, hits give low values 1.01 | locus YDR392W, strain spt3, hits give low values 0.976 | locus YEL003W, strain gim4, hits give low values 1.01 | locus YEL037C, strain rad23, hits give low values 1.01 | locus YEL061C, strain CIN8 (second series), hits give low values 1.01 | locus YER015W, strain faa2, hits give low values 1.01 | locus YER016W, strain bim1, hits give low values 0.994 | locus YER111C, strain swi4, hits give low values 1.01 | locus YER155C, strain BEM2 (second series), hits give low values 1.02 | locus YFR010W, strain ubp6, hits give low values 1.02 | locus YGL167C, strain pmr1, hits give low values 1.02 | locus YGL173C, strain kem1, hits give low values 1.01 | locus YGL227W, strain vid30, hits give low values 1.02 | locus YGL240W, strain doc1, hits give low values 0.973 | locus YGL253W, strain hxk2, hits give low values 1.02 | locus YHR013C, strain ard1, hits give low values 1.04 | locus YHR027C, strain rpn1, hits give low values 1.01 | locus YHR030C, strain SLT2, hits give low values 0.978 | locus YHR079C, strain IRE1, hits give low values 0.974 | locus YHR142W, strain chs7, hits give low values 1.04 | locus YJL092W, strain hpr5, hits give low values 1.02 | locus YJL095W, strain BCK1 (second series), hits give low values 1.01 | locus YJL095W, strain BCK1, hits give low values 1.02 | locus YJL115W, strain asf1, hits give low values 1.01 | locus YJL129C, strain trk1, hits give low values 1.04 | locus YJL154C, strain vps35, hits give low values 1.02 | locus YJL164C, strain tpk1, hits give low values 1 | locus YJL166W, strain qcr8, hits give low values 1 | locus YJR066W, strain TOR1, hits give low values 0.938 | locus YKL160W, strain elf1, hits give low values 1.02 | locus YKR026C, strain gcn3, hits give low values 1.02 | locus YKR091W, strain srl3, hits give low values 1.02 | locus YLL001W, strain dnm1, hits give low values 0.997 | locus YLL026W, hits give low values 0.999 | locus YLL041C, strain sdh2, hits give low values 1.01 | locus YLR027C, strain aat2, hits give low values 1.01 | locus YLR113W, strain HOG1, hits give low values 0.98 | locus YLR221C, strain rsa3, hits give low values 0.999 | locus YLR258W, strain gsy2, hits give low values 1.01 | locus YLR262C, strain YPT6 (second series), hits give low values 1 | locus YLR320W, strain mms22, hits give low values 1 | locus YLR342W, strain FKS1, hits give low values 0.992 | locus YLR357W, strain rsc2, hits give low values 1.01 | locus YLR370C, strain arc18, hits give low values 1.01 | locus YLR384C, strain iki3, hits give low values 1.02 | locus YML120C, strain ndi1, hits give low values 1.04 | locus YMR058W, strain fet3, hits give low values 1.01 | locus YMR125W, strain sto1, hits give low values 1.02 | locus YMR129W, hits give low values 1.02 | locus YMR205C, strain PFK2, hits give low values 1.02 | locus YMR231W, strain pep5, hits give low values 1.02 | locus YNL071W, strain lat1, hits give low values 1.01 | locus YNL183C, strain NPR1, hits give low values 0.951 | locus YNL209W, strain ssb2, hits give low values 1.02 | locus YNL248C, strain rpa49, hits give low values 1 | locus YNL322C, strain KRE1 (second series), hits give low values 0.99 | locus YNR049C, strain mso1, hits give low values 1.02 | locus YOR001W, strain rrp6, hits give low values 1.01 | locus YOR070C, strain gyp1, hits give low values 1.01 | locus YOR080W, strain dia2, hits give low values 1.02 | locus YOR083W, strain WHI5, hits give low values 0.98 | locus YOR106W, strain vam3, hits give low values 1.02 | locus YOR231W, strain MKK1, hits give low values 0.971 | locus YOR265W, strain rbl2, hits give low values 1.01 | locus YOR270C, strain vph1, hits give low values 0.991 | locus YOR290C, strain snf2, hits give low values 1 | locus YPL051W, strain arl3, hits give low values 0.997 | locus YPL078C, strain atp4, hits give low values 0.992 | locus YPL106C, strain sse1, hits give low values 0.987 | locus YPL240C, strain hsp82, hits give low values 1.01 | locus YPL256C, strain CLN2, hits give low values 0.99
